# Source: PubChem BioAssay AID1210 (NMMLSC, 2008)
# The source made the active and inactive calls.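 Rule for the calls: active = blocks over 70% of labeled estradiol binding at 10 µM, or over a set limit at 100 nM; inactive = the rest.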
# Biological target: Estrogen receptor beta (Homo sapiens) (UniProt Q92731)
# Experiment: ERbeta ligand binders by competition, primary screen, cell-based, Cos7 ERbeta-GFP, flow cytometry (AID 1210);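 note: 0% = DMSO vehicle wells and 100% = complete loss of labeled estradiol signal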
# Conditions: fluorescent estrogen binding, stronger effect = higher value
# [1] = ligand binding inhibition, at 0.1 µM
# Sequence of Estrogen receptor beta (Homo sapiens) (Q92731 whole entry, looked up): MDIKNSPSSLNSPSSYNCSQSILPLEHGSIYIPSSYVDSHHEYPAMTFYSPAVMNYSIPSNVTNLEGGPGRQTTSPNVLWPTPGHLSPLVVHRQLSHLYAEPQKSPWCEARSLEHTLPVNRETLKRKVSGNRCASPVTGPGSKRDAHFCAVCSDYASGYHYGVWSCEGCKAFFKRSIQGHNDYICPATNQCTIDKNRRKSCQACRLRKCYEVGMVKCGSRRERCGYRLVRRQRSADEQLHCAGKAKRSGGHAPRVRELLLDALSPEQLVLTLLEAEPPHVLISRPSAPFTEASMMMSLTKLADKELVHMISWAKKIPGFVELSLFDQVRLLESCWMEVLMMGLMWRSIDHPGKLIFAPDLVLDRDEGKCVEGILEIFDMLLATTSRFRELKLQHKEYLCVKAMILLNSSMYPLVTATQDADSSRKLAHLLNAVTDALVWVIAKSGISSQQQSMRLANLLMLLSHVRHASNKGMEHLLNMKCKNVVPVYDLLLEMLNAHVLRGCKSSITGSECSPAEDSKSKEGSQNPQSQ
Compound,inhibition (at 10 µM),inhibition [1]
O=C(Nc1ccc2c(c1)nc1n2CCSC1)c1ccco1,57% (inactive),31%
CSCCC(NC(=O)c1ccco1)C(=O)OCC(=O)Nc1sccc1C#N (stereo unspecified),6% (inactive),28%
COc1ccc(-c2nc3ccc([N+](=O)[O-])cc3o2)cc1,36% (inactive),12%
O=C(Nc1ccc2oc(-c3ccccc3F)nc2c1)c1cncc(Br)c1,63% (inactive),25%
O=C(CSc1ccc(Cl)cc1)c1ccco1,14% (inactive),53%
CCc1ccc2[nH]c(=O)c(C3C(C#N)=C(N)Oc4c3ccc3cccnc43)cc2c1 (stereo unspecified),23% (inactive),36%
COc1cccc2cc3c(=O)n(-c4ccccc4)nc-3oc12,70% (inactive),12%
O=C1c2ccccc2C(=O)N1/N=C/c1ccc(O)c(O)c1,58% (inactive),54%
Nc1ccc2oc(-c3ccccc3Cl)cc(=O)c2c1O,25% (inactive),26%
Nc1nc(N)c2sc3nc4c(cc3c2n1)CCC4,29% (inactive),7%
COc1ccc2c(c1)c(=O)oc1cc(OCC(=O)N3CCC(C)CC3)ccc12,52% (inactive),35%
COc1cc2c(cc1OC)C(Cc1ccc(O)cc1)N(C)CC2 (stereo unspecified),56% (inactive),6%
O=C(Oc1ccc(-c2cnc3ccccc3n2)cc1)c1ccc(Br)o1,72% (active),29%
O=C(Nc1ccc(-c2nc3ccc(NC(=O)c4cccs4)cc3[nH]2)cc1)c1cccs1,58% (inactive),18%
COc1ccc(-c2nn(-c3ccccc3)cc2/C=C2/SC(=S)N(Cc3ccco3)C2=O)c(C)c1,57% (inactive),23%
C=C1C2C[C@H](O)C(C)(C)[C@@]2(O)[C@H](O)C[C@]23C[C@@](C)(O)[C@H](CC[C@H]12)[C@H]3O (stereo partly specified),70% (inactive),1%
Cc1ccc(-c2cc(C(=O)NCc3ccco3)c3ccccc3n2)o1,36% (inactive),47%
O=C(Cc1cn2ccsc2n1)OCc1nc2ccccc2s1,58% (inactive),24%
Cn1cccc1/C=C1\SC(=O)N(c2ccc(O)cc2)C1=O,31% (inactive),7%
O=C(Cc1cccs1)Nc1ccc(S(=O)(=O)N2CCCCC2)cc1,37% (inactive),38%
Cc1ccc(C2=Nc3ccccc3N=C(c3ccco3)C2)c(O)c1,2% (inactive),29%
Cc1ccccc1NC(=O)CSc1nnc(-c2ccco2)c(-c2ccco2)n1,31% (inactive),27%

Compound,inhibition (at 10 µM),inhibition [1]
O=C(CSc1nc2ccccc2c(=O)[nH]1)c1ccc(O)c(O)c1,36% (inactive),14%
C/C(N)=C(/C#N)C(=O)CSc1nnc(-c2ccc(OC(F)F)cc2)o1,37% (inactive),23%
COc1ccc(C2C=C(c3ccc(Cl)cc3)Nc3nc(NC(C)=O)nn32)cc1 (stereo unspecified),16% (inactive),21%
CC(=O)c1cccc(NC(=O)Cc2cccs2)c1,11% (inactive),23%
O=C1CC(=O)N2N=C(c3ccc([N+](=O)[O-])cc3)SC2=N1,45% (inactive),19%
Oc1cccc(-c2nc3ccc4ccccc4c3c3c2CCC3)c1,39% (inactive),21%
Oc1ccc(-c2nccc(-c3cccs3)n2)cc1,28% (inactive),14%
COc1ccc(C2Nc3ccccc3C(=O)N2c2ccc(F)cc2)cc1CSc1ccccn1 (stereo unspecified),6% (inactive),30%
O=C1c2ccccc2NC(c2cccnc2)N1c1ccccc1F (stereo unspecified),63% (inactive),24%
CCN(c1ccccc1)S(=O)(=O)c1ccc2[nH]cc(C(=O)NCCOC)c(=O)c2c1,35% (inactive),30%
Oc1ccc(-c2nnc(-c3ccccc3)c(-c3ccccc3)n2)cc1,38% (inactive),25%
Cc1cc(C(=O)Nc2sc3c(c2C#N)CCC3)no1,46% (inactive),23%
O=C(Nc1sc2c(c1C(=O)O)CCC2)c1ccccc1,46% (inactive),35%
CCc1ccc2[nH]c(=O)c(CN(Cc3ccc4c(c3)OCO4)C(=O)c3ccco3)cc2c1,13% (inactive),6%
O=C(c1cccs1)N1N=C(c2ccc(O)cc2)CC1c1ccccc1 (stereo unspecified),68% (inactive),23%
Nc1ccc2nc(-c3ccc(Cl)cc3)[nH]c2c1,42% (inactive),16%
O=C(c1cccs1)N1N=C(c2ccccc2)CC1c1ccc(O)cc1 (stereo unspecified),69% (inactive),23%
COc1ccc(-c2nnc(SCC(=O)/C(C#N)=C(\C)N)o2)cc1,36% (inactive),13%
CC1CCc2c(sc(NC(=O)c3ccc(Cn4cc([N+](=O)[O-])cn4)o3)c2C#N)C1 (stereo unspecified),19% (inactive),58%
COc1ccc(CNC(=O)c2cc(-c3cccs3)on2)cc1,39% (inactive),23%
CCOC(=O)C1CCCN(C(=O)c2ccc(CS(=O)(=O)c3ccc(C)cc3)o2)C1 (stereo unspecified),55% (inactive),21%
O=C(O)c1ccc2c(c1)C1C=CCC1C(c1cc3c(cc1Br)OCO3)N2 (stereo unspecified),38% (inactive),6%

Compound,inhibition (at 10 µM),inhibition [1]
CC1(C)CC(=O)c2c(oc3cc(O)c(O)cc23)C1,11% (inactive),3%
COc1cc(-c2nc3ccc4ccccc4c3c3c2CCC3)ccc1O,0% (inactive),59%
COc1ccc(Cc2nnc(NC(=O)Cc3cccs3)s2)cc1,17% (inactive),29%
C=CCn1c(SCC(=O)NC(=O)NCc2ccco2)nc2sc(CC)cc2c1=O,33% (inactive),10%
COc1ccc(N2Cc3cccc(C(=O)N4CCN(C(=O)c5ccco5)CC4)c3C2=O)cc1,29% (inactive),27%
Cc1cc(C)cc(OCC(=O)Nc2ccc(N3CCCC3)cc2)c1,71% (active),37%
COc1cc2c(cc1OC)C(Cc1ccc(O)cc1)NCC2 (stereo unspecified),23% (inactive),13%
Cc1ccc2[nH]c(=O)c(C3C(C#N)=C(N)Oc4c3ccc3cccnc43)cc2c1 (stereo unspecified),44% (inactive),24%
Cc1cc2oc(=O)cc(COC(=O)c3n[nH]c4ccccc34)c2cc1C,68% (inactive),18%
c1ccc(-c2nnc3sc(Cc4cccs4)nn23)cc1,18% (inactive),20%
O=C(CSc1nnc(Nc2ccccc2F)s1)NCc1ccco1,4% (inactive),48%
Cc1ccc(C(=O)N/N=C/c2ccc([N+](=O)[O-])s2)cc1,38% (inactive),58%
Nc1cc2sc(-c3ccc(C(=O)O)cc3)nc2cc1Cl,22% (inactive),44%
CN(CC(=O)NC(=O)NCc1ccco1)Cc1nc2ccccc2c(=O)[nH]1,14% (inactive),53%
COc1cccc(-c2nnc(NC(=O)Cc3cccs3)s2)c1,30% (inactive),47%
Cc1c(C(=O)OCc2ccccc2)[nH]c2c1C(=O)CC(c1ccco1)C2 (stereo unspecified),45% (inactive),17%
COc1ccc(/C=N/NC(=O)c2nc(-c3ccccc3)n(-c3ccccc3)n2)c(O)c1,45% (inactive),33%
CCOC(=O)C1=C(O)/C(=C\c2ccc(CNC(=O)C(=O)Nc3ccccc3)o2)N=C1C,20% (inactive),61%
O=C(Cc1cccs1)Nc1ccccn1,39% (inactive),10%
Cc1ccc(-c2nn(-c3ccccc3)cc2CSC(=N)N)cc1,38% (inactive),33%
Cc1csc(C(C#N)C(=O)c2ccncc2)n1 (stereo unspecified),13% (inactive),4%
CCOc1cc(C2CC(=O)c3c(ccc4ccccc34)N2)ccc1O (stereo unspecified),19% (inactive),8%

Compound,inhibition (at 10 µM),inhibition [1]
Cc1ccc(-c2csc(NC(=O)c3ccno3)n2)cc1,40% (inactive),28%
CS(=O)(=O)c1ccc2nc(NC(=O)CCC(=O)c3cccs3)sc2c1,62% (inactive),9%
C=CCn1c(COc2cccc(C)c2)nnc1SCC(=O)NC(=O)NCc1ccco1,31% (inactive),47%
O=C(Cn1nnc(-c2ccc3c(c2)OCO3)n1)NCc1ccco1,46% (inactive),24%
CC1CC(C(F)(F)C(F)(F)F)n2nc(C(=O)O)cc2N1 (stereo unspecified),58% (inactive),27%
Cc1ccc(/C=c2\sc3nc(-c4ccco4)nn3c2=O)o1,61% (inactive),27%
CCOc1ccc(C2C3=C(Nc4nc(N)[nH]c(=O)c42)c2ccccc2C3=O)cc1 (stereo unspecified),22% (inactive),39%
Cc1ccc(Cc2cncc(O)c2)cc1S(=O)(=O)O,0% (inactive),13%
CC1(C)CC(=O)C2=C(C1)OC(c1ccc(O)cc1)C(C#N)=C2N (stereo unspecified),47% (inactive),49%
N=C1C(c2nc3ccccc3[nH]2)=C(O)CN1c1ccc(CC(=O)O)cc1,26% (inactive),21%
Cc1c(Cl)cccc1NS(=O)(=O)c1ccc2c(c1)C1C=CCC1C(c1ccc(C(=O)O)cc1)N2 (stereo unspecified),2% (inactive),12%
CCOC(=O)c1c(C)oc2c1c(C=NC1CCS(=O)(=O)C1)c(O)c1ccccc12 (stereo unspecified),38% (inactive),11%
O=C1Nc2ccccc2SC(c2ccccc2)C1O (stereo unspecified),56% (inactive),26%
COc1ccc2[nH]c3c(c2c1)CCn1c-3nc2ccccc2c1=O,16% (inactive),36%
N#CC(C(=O)Nc1ccc(Cl)cc1)=C1Nc2ccccc2N1,59% (inactive),21%
COc1ccc(-c2nnc(-c3cc4c(ccc5ccccc54)oc3=O)o2)cc1,33% (inactive),6%
C/C(N)=C(/C#N)C(=O)CSc1nnc(COc2ccccc2Cl)o1,44% (inactive),44%
COC(=O)c1ccc(C2Nc3ccc(/C(C)=N/NC(=O)C(OC)c4ccccc4)cc3C3C=CCC32)cc1 (stereo unspecified),22% (inactive),40%
Cc1sc2ncnc(SCC(=O)NC(=O)NCc3ccco3)c2c1C,47% (inactive),14%
CC(=O)c1ccc(NCC(=O)N2CCN(c3ccccc3)CC2)cc1,72% (active),41%
COc1cc(C(C#N)N2N=C(c3ccccc3)CC2c2ccccc2)ccc1O (stereo unspecified),54% (inactive),5%
N=c1c(C(=O)NCc2ccc(F)cc2)cc2c(=O)n3ccccc3nc2n1Cc1cccnc1,30% (inactive),34%
